Data taken from PubChem BioAssay AID493194 (Broad Institute, 2011).
Results with a measured potency or affinity are listed apart. Results filed as inconclusive are left out.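 The calls were made as follows: active = a valid curve of falling signal whose half-effect concentration is at most ten times the top tested dose; inconclusive = flat curve at 30 to 70% inhibition, or poor fit; inactive = signal rise, flat within 30%, or potency beyond limit.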

Target: Scavenger receptor class B member 1 (Mus musculus) (UniProt Q61009)
Sequence (Q61009 whole entry, looked up): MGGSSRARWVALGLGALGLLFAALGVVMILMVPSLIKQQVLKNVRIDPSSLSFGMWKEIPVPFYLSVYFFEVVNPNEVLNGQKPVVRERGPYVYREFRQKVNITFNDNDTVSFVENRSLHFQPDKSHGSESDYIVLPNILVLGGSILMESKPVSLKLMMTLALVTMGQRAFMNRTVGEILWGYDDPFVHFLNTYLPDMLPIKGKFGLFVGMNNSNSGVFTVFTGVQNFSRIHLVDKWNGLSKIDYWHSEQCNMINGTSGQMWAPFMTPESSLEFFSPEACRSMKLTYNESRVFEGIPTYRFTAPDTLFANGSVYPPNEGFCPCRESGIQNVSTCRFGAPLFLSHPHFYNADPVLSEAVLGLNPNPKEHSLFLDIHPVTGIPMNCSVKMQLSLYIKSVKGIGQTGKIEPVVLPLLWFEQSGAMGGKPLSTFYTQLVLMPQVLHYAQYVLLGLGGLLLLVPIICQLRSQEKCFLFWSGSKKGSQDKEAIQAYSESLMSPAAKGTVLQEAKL
Test: mouse SR-BI DiI-HDL uptake blockers – ldlA[mSR-BI] cells, fluorescence, cherry pick, dose response (AID 493194);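 also: CHO cells lacking LDL receptor and overexpressing mouse SR-BI; cellular uptake of fluorescently labeled HDL measured as cell fluorescence; 0% = median of neutral control wells and -100% = median of positive control wells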
Details: CHO ldlA[mSR-BI] DiI-HDL uptake fluorescence, 3 h; series mostly up to 35 µM; activity change, negative = inhibition: at the top concentration

Activity change, negative = inhibition, inactive:
Cc1ccc(-c2cc(C(=O)Nc3sc4c(c3C(=O)NCc3ccco3)CCC4)[nH]n2)c(O)c1 46.6%
COc1ccc(N2CCN(C(=O)Cc3csc(NC(=O)Nc4ccccc4OC)n3)CC2)cc1 -3.2%
CCCOc1ccc(C(=O)Nc2ccc(S(=O)(=O)N3C[C@@H]4C[C@@H](C3)c3cccc(=O)n3C4)cc2)cc1 -3.84%
Cc1ccccc1C(=O)NC1CC2CCCC(C1)N2C(=O)Nc1ccccc1 (centres undefined) 8.56%
CCNC(=O)c1c(NC(=O)c2cc(-c3cc(C)cc(C)c3O)n[nH]2)sc2c1CCCC2 -29.5%
Cn1c(-c2ccsc2)c(-c2cccs2)c2cc(-c3ccc4cc[nH]c4c3)ccc21 -34.9%
COc1cc(/C=C/C(=O)OCC(=O)c2ccc[nH]2)cc(OC)c1OC -21.2%
COc1ccc(S(=O)(=O)N2CCC(C(=O)NN3CCCCC3)CC2)cc1OC 4.12%
O=C(CN1CCN(CC(=O)Nc2ccc3c(c2)OC2(CCCCC2)O3)CC1)Nc1cccc(F)c1 2.55%
COc1ccc(OC)c(NC(=O)CCC(=O)N(Cc2ccc(OC)c(OC)c2)c2nccs2)c1 -22.8%
COC(=O)[C@]1(CC(C)C)N[C@H](c2ccc(-c3cccc(Cl)c3)cc2)[C@@H]2C(=O)N(C)C(=O)[C@@H]21 -26.2%
Cc1cccc(NC(=O)C2(C)CC3c4ccccc4C2c2ccccc23)c1C (centres undefined) 29.8%
Cc1cccc(-c2ccc3c(c2)C2CC3CCN2C(=O)OCc2ccccc2)c1 (centres undefined) -7.63%
COc1ccc(C2/C=C\CN(S(=O)(=O)c3ccc(-c4ccccc4)cc3)CC(=O)N2Cc2ccc(F)cc2)cc1 (centres undefined) 2.88%
O=C(Nc1cccc(-c2cn3c(n2)SCC3)c1)c1ccc2ccccc2n1 47.3%
COc1ccc(NC(=O)c2ccc3c(c2)CCN3S(=O)(=O)c2ccccc2)cc1 -8.87%
CCOc1ccc(CCNC(=O)Cn2ncn3nc(-c4ccc(OC)cc4)cc3c2=O)cc1 -20%
Cc1ccsc1-c1nc(-c2ccccc2)c(-c2ccccc2)[nH]1 -8.96%
COCC(C)N1CC(O)=C(c2nc(-c3ccc(Cl)cc3)cs2)C1=N (centres undefined) -3.9%
COc1ccc(-c2nc(-c3ccc(O)cc3O)cs2)cc1OC -21.4%
CCCCCCC(=O)Nc1nc(C)c(-c2csc(Nc3ccc(Cl)cc3)n2)s1 8.24%
CCOC(=O)C(C)(C)Sc1nc2c(cnn2-c2ccc(F)cc2)c(=O)[nH]1 -12.7%
CCOc1ccc(NC(=O)CN2CCN(CC(=O)Nc3ccc(OC)cc3)CC2)cc1 87.5%
CCC(=O)Nc1ccccc1-c1nnn(CC(=O)N2c3ccccc3CC2C)n1 (centres undefined) 3.68%
CCn1c(C)c(C)c2cc(C(=O)Nc3cccc(Cl)c3)ccc21 -55.2%
O=C(Nc1cccc(-c2csc(Nc3ccc(Cl)cc3)n2)c1)c1cccc(C(F)(F)F)c1 -46.5%
O=C(Nc1ccc(-c2csc(Nc3cccc(C(F)(F)F)c3)n2)cc1)c1cccc(C(F)(F)F)c1 5.91%
COc1ccc(N2C(=O)C3C(C2=O)C3(c2ccccc2)c2ccccc2)cc1 (centres undefined) 26.6%
CCCC(=O)Nc1ccc(Cl)c(NC(=O)c2cccc(OC)c2)c1 -4.6%
Fc1ccc(-c2cc(-c3cccs3)cc(-c3ccccc3)n2)cc1 37.5%
O=C(c1ccc(S(=O)(=O)NCc2ccco2)cc1)N1CCN(Cc2ccccc2F)CC1 -13.8%
O=C(NC1CCCC1)C(c1c[nH]c2ccccc12)N(C(=O)Cn1nnc(-c2ccc(Cl)cc2)n1)c1ccccc1 (centres undefined) 47.2%
COc1ccc(CCn2c(C)cc(C(=O)CSc3nc(N)cc(=O)[nH]3)c2C)cc1 -10.1%
COC(=O)c1[nH]c2c(c1C)C(=O)CC(c1cccs1)C2 (centres undefined) -2.17%
N#Cc1ccc(CN2CCN(C(=O)c3ccc(S(=O)(=O)NCc4ccco4)cc3)CC2)cc1 -45.4%
O=C(Nc1cccc(Cl)c1)Nc1sccc1-c1nc2ccccc2s1 -30.2%
COc1ccc(-c2cc(C(F)(F)F)nc(SCCC(=O)N3CCN4CCCC4C3)n2)cc1 (centres undefined) 0.459%
COc1ccc(OCC(O)Cn2c(Nc3cccc(C)c3)nc3c2c(=O)n(C)c(=O)n3C)cc1 (centres undefined) -47.7%
COc1ccc(CCNC(=O)CCC(=O)N2CC(C)Oc3ccc(Cl)cc32)cc1OC (centres undefined) -10.9%
